The source of these data is publication PMC10668032, “Altered binding affinity of SIX1-Q177R correlates with enhanced WNT5A and WNT pathway effector expression in Wilms tumor”.

Whole data set: some 33,000 sequences, median “e-score” near -0.053, cut for the highest 2% near 0.38. This excerpt belongs to a sample that is enriched for the highest values.

For the test, the target named is T1, SIX1 homeodomain (reference allele) (human, UniProt Q15475 108-198).
T1 sequence: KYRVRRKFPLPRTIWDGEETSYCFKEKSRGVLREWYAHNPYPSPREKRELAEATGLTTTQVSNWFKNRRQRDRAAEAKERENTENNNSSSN
Description: universal protein binding microarray; Universal all-10-mer PBM (8x60K, AMADID 030236), 300 nM GST-tagged protein, Alexa Fluor 488 anti-GST; buffer, salt, pH and temperature not stated (as in Berger); high values mean tight binding. As to conditions: protein: ivt; tags: N-terminal GST; dsDNA, one strand shown. The procedure, abridged: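 GST-tagged homeodomains were made by in vitro transcription/translation and quantified by anti-GST western blot against a recombinant GST standard curve. They were applied in duplicate at 300 nM final concentration to universal 'all 10-mer' protein binding microarrays (8×60K format). Binding was quantified as 8-mer E-scores with the Universal PBM Analysis Suite.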
Turning to GTATCTCA, the binding signal was 0.392 ± 0.0267 E-score.
In the case of ACATATAC it was 0.244 ± 0.0208 E-score; in that of AGGATAGG, 0.306 ± 0.0312 E-score; in that of AACTATCC, 0.281 ± 0.0413 E-score.
Under AGATCCCA stands 0.213 ± 0.0026 E-score; under ATCATCGC, 0.326 ± 0.0174 E-score.
In the case of ACCTGATC it was 0.31 ± 0.0291 E-score.
Take ATCACCGC: the binding signal is 0.191 ± 0.00595 E-score.
With ATATTGTA, the binding signal was 0.294 ± 0.0399 E-score.
Turning to ATCACGAA, the binding signal was 0.172 ± 0.0453 E-score.
Under CAGATAAC stands 0.191 ± 0.0157 E-score; under GGCGGGGA, 0.174 ± 0.14 E-score.
In the case of AGCGTATA it was 0.233 ± 0.0627 E-score; in that of CCGGATCG, 0.417 ± 0.0468 E-score; in that of GGGATCAC, 0.445 ± 0.0186 E-score.
Under CAGCGATA stands 0.359 ± 0.0421 E-score; under ATCGAGAC, 0.217 ± 0.013 E-score.
Consider ATCTCCGA, for which the binding signal was 0.258 ± 0.0265 E-score.
Take TATCGTAA: the binding signal came out at 0.296 ± 0.0233 E-score.
Under CTGCTATA stands 0.194 ± 0.0359 E-score.
Regarding ATCTGTGC, the binding signal turned out to be 0.153 ± 0.0364 E-score.
In the case of ATCTGATA it was 0.446 ± 0.0144 E-score.
In the case of ACACCATC it was 0.312 ± 0.0186 E-score; in that of ATGATCGA, 0.173 ± 0.029 E-score.
In the case of CAATAATA it was 0.223 ± 0.0513 E-score; in that of ATCCACGA, 0.154 ± 0.0369 E-score.
ATAGCGGA: the binding signal turned out to be 0.227 ± 0.0403 E-score.
Under TATATCGA stands 0.387 ± 0.0436 E-score.
CATCATAC: the binding signal came out at 0.151 ± 0.0343 E-score.
Under AGTAAGAT stands 0.191 ± 0.00535 E-score; under ATCCTCGG, 0.23 ± 0.0328 E-score; under GAGTGAGA, 0.234 ± 0.0134 E-score.
Under GATCGACC stands 0.162 ± 0.12 E-score; under CGGATATC, 0.473 ± 0.0121 E-score; under GATATACC, 0.4592 ± 0.00376 E-score.
In the case of ATACTTAA it was 0.19 ± 0.132 E-score; in that of ATCCCAGC, 0.221 ± 0.0257 E-score.
For the sequence ACACCGTC, the binding signal is 0.262 ± 0.00999 E-score.
In the case of ATCAGTAC it was 0.2244 ± 0.00203 E-score; in that of CGTCTCAG, 0.161 ± 0.0511 E-score.
As for CGATATAG, the binding signal is 0.362 ± 0.0306 E-score.
In the case of CCTCCGGA it was 0.203 ± 0.0104 E-score; in that of CTCTACAC, 0.163 ± 0.00511 E-score; in that of ACGTATCG, 0.413 ± 0.0215 E-score.
In the case of ATACAGCC it was 0.225 ± 0.1 E-score; in that of GATTATGC, 0.265 ± 0.0543 E-score.
Regarding GACACCTA, the binding signal amounted to 0.3565 ± 0.0024 E-score.
In the case of ATCAACGA it was 0.201 ± 0.0401 E-score.
Under CGGATACC stands 0.476 ± 0.00619 E-score; under TATGATAA, 0.17 ± 0.026 E-score; under CCCCTATA, 0.198 ± 0.0352 E-score.
As to ATATGTTC, the binding signal is 0.334 ± 0.0471 E-score.
Under AGGTGTAT stands 0.377 ± 0.0149 E-score; under GGATCAGA, 0.414 ± 0.0101 E-score; under AATACCAG, 0.306 ± 0.0188 E-score.
Turning to GGGATAGA, the binding signal worked out at 0.256 ± 0.0216 E-score.
Under AGAATATC stands 0.283 ± 0.121 E-score.
Under ACACCACG stands 0.263 ± 0.0526 E-score; under AACGATCT, 0.176 ± 0.00697 E-score; under CATAAACC, 0.19 ± 0.0201 E-score.
In the case of AGGATACG it was 0.386 ± 0.0183 E-score; in that of ACCCCCTA, 0.258 ± 0.0368 E-score.
For the sequence AGACGTAT, the binding signal stood at 0.319 ± 0.0844 E-score.
In the case of AGCAGTAT it was 0.313 ± 0.00754 E-score; in that of CTATCTCC, 0.217 ± 0.0476 E-score.
In the case of GGATGATA it was 0.443 ± 0.0105 E-score; in that of AAGTGGAT, 0.182 ± 0.0178 E-score.
In the case of ACATATAG it was 0.162 ± 0.052 E-score; in that of GACGTATC, 0.42 ± 0.0354 E-score; in that of GAGATCAC, 0.368 ± 0.00856 E-score.
As for CGGTATCC, the binding signal amounted to 0.451 ± 0.0218 E-score.
In the case of CGGTGTCA it was 0.471 ± 0.00725 E-score.
In the case of GGATCCAA it was 0.41 ± 0.0258 E-score.
In the case of GGTGATGA it was 0.191 ± 0.0354 E-score; in that of CTGGTGTC, 0.414 ± 0.0127 E-score; in that of ATCTTCAG, 0.153 ± 0.0288 E-score.
Consider CCAGATTA, for which the binding signal was 0.252 ± 0.0366 E-score.
In the case of AATACGGC it was 0.252 ± 0.0178 E-score.
For the sequence GGATATCC, the binding signal was found to be 0.4671 ± 0.00165 E-score.
Under ATCAAACC stands 0.261 ± 0.00716 E-score; under TCGATCCA, 0.152 ± 0.142 E-score; under GCATACTA, 0.22 ± 0.00291 E-score.
Under GTCTGGTA stands 0.151 ± 0.048 E-score; under CCTCGAGG, 0.197 ± 0.043 E-score; under ATACGAAA, 0.226 ± 0.0116 E-score.
Under CCGATCTA stands 0.2622 ± 0.00225 E-score; under TACCGCGA, 0.25 ± 0.0197 E-score; under GATCAATA, 0.291 ± 0.0232 E-score.
Consider AACCGAGA, for which the binding signal stood at 0.162 ± 0.046 E-score.
Under GAGTTATC stands 0.248 ± 0.0177 E-score; under GGAGATCC, 0.374 ± 0.0453 E-score; under CTGTATGA, 0.187 ± 0.0219 E-score.
In the case of AGTATCCA it was 0.391 ± 0.00372 E-score.
In the case of AGATTAAT it was 0.2 ± 0.0731 E-score; in that of GGATCCGA, 0.376 ± 0.0683 E-score.
CGCATACC: the binding signal was determined as 0.266 ± 0.0145 E-score.
Under AATACTCA stands 0.255 ± 0.0524 E-score; under CTTCGATA, 0.342 ± 0.0398 E-score; under ATATGGGC, 0.326 E-score.
Turning to CAGATCCC, the binding signal is 0.295 ± 0.0571 E-score.
In the case of ATCCCCTG it was 0.3344 ± 0.00285 E-score.
In the case of ACTTGTAT it was 0.246 ± 0.0178 E-score; in that of CCCAAGCA, 0.263 ± 0.00886 E-score; in that of GGAACACC, 0.187 ± 0.018 E-score.
Turning to CCCGATAC, the binding signal worked out at 0.438 ± 0.0253 E-score.
In the case of GCATACCC it was 0.289 ± 0.0463 E-score.
Under GTGTCAGA stands 0.29 ± 0.0236 E-score.
With CGATCCAG, the binding signal was 0.212 ± 0.123 E-score.
In the case of GGGAAACC, the binding signal came out at 0.162 ± 0.106 E-score.
In the case of CTATATCA it was 0.412 ± 0.033 E-score; in that of CCCTTGGA, 0.213 ± 0.00655 E-score.
